High-throughput results deposited in PubChem BioAssay by The Scripps Research Institute Molecular Screening Center.
TEAD-YAP block: TEAD-YAP interaction inhibition. HEK-TIYL cells, TEAD-Gal4/YAP UAS-luciferase luminescence. inhibition, % at 9.12 µM. hit rate 1.4% among 640,000; in the data active = inhibition above about 32%;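 note: 0% = median of test compound wells and 100% = reference inhibitor wells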
MITF primary: human MITF inhibition, primary screen | O75030 | AlphaScreen MITF homodimerization, bead proximity signal | inhibition, % at 2.6 µM | hit rate 0.91% among 650,000; in the data active = inhibition above about 50%;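 note: 0% = vehicle wells with protein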
FBW7 act: human FBW7 E3 ligase activation, primary screen; Q969H0; AlphaScreen FBW7–phospho-cyclin E peptide binding, activator screen; normalized activity (activation), % at 26.1 µM; hit rate 0.13% among 650,000; in the data active = normalized activity above about 1.9%;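 note: purified mutant Fbw7 with reduced substrate affinity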
GPR151 activ: human GPR151 activation | Q8TDV0 | PathHunter beta-arrestin GPR151 cells, luminescence | activation, % at 11.2 µM | hit rate 1% among 650,000 | AID 1508602; in the data active = activation above about 4.9%;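 note: 0% = median of compound wells and 100% = cells with positive control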
GPR151 confirm: confirmation of human GPR151 activators; shares compounds with GPR151 activ; GPR151 PathHunter beta-arrestin cells, luminescence, 90 min; % of EA-reagent control over plate median; activation, % at 11.2 µM; 6,700 tested, under 10 active; AID 1508609;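 active = mean percent activation across replicates above the confirmation screen cutoff of 4.91%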
GPR119 ag: activates human GPR119 in a GPR151 counter-screen. shares compounds with GPR151 activ. GPR119 PathHunter beta-arrestin cells, luminescence, 90 min; 0 = compound-well median, 100 = enzyme-acceptor control. hit rate 0.3% among 6,700. activation, % at 11.2 µM;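 active = mean percent activation in the counterscreen above 29.09%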;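 note: counterscreen on off-target GPR119 to flag nonselective hits from the GPR151 activator screen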
Target sequence (Q8TDV5 whole entry, looked up): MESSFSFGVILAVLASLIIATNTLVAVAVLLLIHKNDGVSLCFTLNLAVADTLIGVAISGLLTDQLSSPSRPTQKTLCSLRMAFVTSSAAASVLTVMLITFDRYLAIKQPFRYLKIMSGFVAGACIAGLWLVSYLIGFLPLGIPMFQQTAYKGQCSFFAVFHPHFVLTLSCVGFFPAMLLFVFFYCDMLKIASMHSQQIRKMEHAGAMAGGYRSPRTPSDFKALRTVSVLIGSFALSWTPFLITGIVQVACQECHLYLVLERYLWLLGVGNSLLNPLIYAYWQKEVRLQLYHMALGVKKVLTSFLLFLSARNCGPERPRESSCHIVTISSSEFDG
Starred values were filed as active, the others as inactive; nt = not tested or not shown. Rows were chosen to be rich in hits. Some 3.5% of all compounds tested hit in one or more screens of this group.

SMILES	TEAD-YAP block	MITF primary	FBW7 act	GPR151 activ	GPR151 confirm	GPR119 ag
Cc1ccc(CN2C(=O)C(O)(CC(=O)c3ccccc3)c3ccccc32)cc1 (configuration not stated)	2.0	15.8	0.3	-0.5	nt	nt
CC(C)NS(=O)(=O)c1ccc(NCc2ccccc2Cl)c([N+](=O)[O-])c1	-9.4	3.1	-0.3	0.7	nt	nt
CCOC1(OCC)N=C(N)C2(C#N)C(c3ccc(OC)c(OC)c3)C12C#N (configuration not stated)	8.7	24.8	0.1	-0.5	nt	nt
CCc1ccc(NC(=O)C(CC)Sc2nc3cc(OC)c(OC)cc3c(=O)n2CCc2ccc(Cl)cc2)cc1 (configuration not stated)	-12.5	-4.7	-0.1	6.5*	-0.4	-11.1
Cc1ccc(OCc2ccc(C(=O)NNC(=S)NCC3CCCO3)o2)c([N+](=O)[O-])c1 (configuration not stated)	2.6	20.2	-0.1	5.8*	0.8	-0.8
COc1cc([N+](=O)[O-])ccc1NC(=O)c1ccco1	-6.6	11.8	0.0	-1.0	nt	nt
CCC(C)CC(=O)N1CCC(C2(CCC(C)C)NC(=O)N(CCN(C)C)C2=O)CC1 (configuration not stated)	8.5	7.5	0.2	7.5*	0.4	-3.6
Cc1cc(CN2CCN(CCOc3ccccc3)CCC2=O)no1	0.0	-6.4	0.0	-1.2	nt	nt
Cc1csc(NC2OC(=O)c3ccccc32)n1 (configuration not stated)	-6.1	16.5	-0.1	0.4	nt	nt
O=C(COc1ncnc2ccc(Br)cc12)Nc1ccc(F)c([N+](=O)[O-])c1	-2.2	6.2	0.0	5.2*	-0.9	-10.0
CS(=O)(=O)c1cnc(-c2ccc(C(F)(F)F)nc2)nc1-c1ccccc1	-4.1	-7.0	-0.1	1.7	nt	nt
N/C(=N\OC(=O)c1ccncc1)c1cccnc1	-19.9	12.0	0.7	5.8*	-0.3	0.3
Cc1cc(NCC2CCCO2)nc(Nc2ccc(N3CCOCC3)cc2)n1 (configuration not stated)	19.9	3.6	-0.1	4.9*	-0.4	-6.6
CCC(=O)NC(c1ccc(C(C)C)cc1)c1cc([N+](=O)[O-])c2cccnc2c1O (configuration not stated)	-0.5	9.8	-0.7	1.8	nt	nt
COC(=O)c1ccc(N2C(=O)CSC2c2ccc3c(c2)OCO3)cc1 (configuration not stated)	-5.3	2.8	0.0	0.0	nt	nt
COc1ccc2c(c1)-c1c(ssc1=S)C(C)(C)N2C(=O)Cc1ccccc1	-16.2	15.7	-0.8	6.3*	0.8	10.3
O=C(CCC(=O)OCc1ccc([N+](=O)[O-])cc1)OCc1ccc([N+](=O)[O-])cc1	-6.6	-2.1	0.5	5.5*	0.5	5.1
COc1cc2nc(N3CCc4ccccc4C3)nc(NCc3ccccc3)c2cc1OC	-0.5	-18.6	0.3	0.7	nt	nt
c1ccc(Oc2cccc(Oc3cccc(Oc4cccc(Oc5ccccc5)c4)c3)c2)cc1	-5.9	-4.2	0.4	0.8	nt	nt
COC(=O)c1ccc(C2C3=C(CC(C)(C)CC3=O)N(c3cccc(C(F)(F)F)c3)C3=C2C(=O)CC(C)(C)C3)cc1	7.7	2.1	0.0	6.8*	0.5	-3.7
O=C(NC1CC1)c1cnc(NCCCN2CCCC2=O)s1	2.1	3.1	-0.1	6.0*	0.5	-5.3
CC(C)CC(=O)NS(=O)(=O)c1ccc(NC(=O)c2ccccc2Cl)cc1	-8.8	1.9	-0.1	5.1*	1.0	-8.2
COc1ccc(CCNC(=O)CSc2nccn3nc(-c4ccc(C)cc4)cc23)cc1OC	-27.2	-12.5	-0.1	-0.3	nt	nt
COc1cc(NC(=O)CSc2nnnn2C)cc(OC)c1	6.3	-2.9	0.0	5.1*	-0.2	-2.6
CCCNC(=O)CCCC(=O)c1ccccc1	-12.2	-1.2	0.1	-0.4	nt	nt
SMILES	TEAD-YAP block	MITF primary	FBW7 act	GPR151 activ	GPR151 confirm	GPR119 ag
O=C1NC(CC(=O)N2CCC(C(=O)c3nc4ccccc4s3)CC2)c2ccccc21 (configuration not stated)	6.4	9.4	0.6	5.1*	-0.7	-7.1
CCOC(=O)C(NC(=O)c1sc2ncn(CC)c(=O)c2c1C)C(=O)OCC	-7.6	9.2	0.3	0.9	nt	nt
c1ccc(CN2CCC(Nc3nc(Nc4ccc5ncccc5c4)nc4c3ncn4-c3ccsc3)CC2)cc1	2.4	-5.5	-0.1	5.5*	0.1	-12.5
COc1ccc(N2CCN(S(=O)(=O)Cc3ccccc3)CC2)cc1	3.6	-9.5	-0.1	6.8*	-0.9	-11.6
Cc1nn(C)c(C)c1CN(C1CC1)C1CCC(=O)N(Cc2ccc3ccccc3c2)CC1 (configuration not stated)	-1.5	-20.6	0.0	0.1	nt	nt
Cc1ccc(CSc2nc3ccsc3c(=O)n2Cc2ccc(C)cc2)cc1	5.2	13.9	0.0	-0.7	nt	nt
O=C(O)Cc1ccc(NC(=O)c2ccccc2-c2ccccc2C(=O)O)cc1	7.5	7.2	0.0	6.6*	-1.1	-10.7
